# According to PubChem BioAssay:
# Calls of active or inactive are those of the source.
# Key:
# [1] = test system: XIP peptide (Xip251-270) binding; experiment: small-molecule binders of XIP peptide, primary screen, biochemical, small-molecule microarray, fluorescence 635/667 nm, 0.1 µg/mL protein (AID 1182); conditions: fluorescent protein binding, 635 nm, higher = more signal, called active from +8 up or from −8 down
# XIP peptide (Xip251-270) = experiment: small-molecule binders of XIP peptide, primary screen, biochemical, small-molecule microarray, fluorescence 635/667 nm, 0.5 µg/mL protein (AID 1183); conditions: small-molecule microarray binding, fluorescence 635 nm; higher = more signal
# [2] = Plasmodium falciparum growth inhibition, primary screen, strain 3D7, DAPI fluorescence, 100 nL (AID 1184);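 note: parasites grown inside human red blood cells in medium with human serum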; conditions: P. falciparum 3D7 growth, 3 d, higher = more signal
# [3] = molecular target: Homeobox protein Hox-A13 (Mus musculus) (UniProt Q62424); experiment: inhibitors of HoxA13-DNA binding, primary screen, biochemical, fluorescence polarization, labeled oligonucleotide (AID 1185); conditions: 15 min, higher = more signal, called active from +8 up or from −8 down
# Sequence of Homeobox protein Hox-A13 (Mus musculus) (Q62424 whole entry, looked up): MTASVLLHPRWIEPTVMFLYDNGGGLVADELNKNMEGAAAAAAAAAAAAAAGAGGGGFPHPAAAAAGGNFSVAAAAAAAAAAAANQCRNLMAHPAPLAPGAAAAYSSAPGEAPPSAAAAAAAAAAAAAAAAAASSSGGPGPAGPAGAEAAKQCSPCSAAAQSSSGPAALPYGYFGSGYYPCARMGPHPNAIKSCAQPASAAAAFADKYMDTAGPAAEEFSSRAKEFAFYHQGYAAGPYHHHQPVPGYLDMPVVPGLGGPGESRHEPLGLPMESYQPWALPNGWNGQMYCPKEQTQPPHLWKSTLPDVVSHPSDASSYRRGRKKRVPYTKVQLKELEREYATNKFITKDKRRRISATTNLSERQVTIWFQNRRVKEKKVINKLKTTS
SMILES,composite z-score [1],composite z-score (XIP peptide (Xip251-270)),z-score [2],z-score [3]
C[C@H]1CC[C@H]2C(=O)O[C@H](COc3ccc(C(C)(C)C)cc3)CN2[C@@H]1c1ccc(Br)cc1,1.71 (inactive),0.567,-0.398,1.13 (inactive)
Cc1ccc(S(=O)(=O)n2c3ccccc3c3nnc(C(=O)c4ccccc4)nc32)cc1,0.912 (inactive),0.249,0.892,-3.73 (inactive)
COC(=O)[C@@H]1CC[C@H](C)[C@@H](c2ccc(C)cc2)N1C(=O)c1ccc(C=NOC[C@@H](C)[C@H](OCc2ccccc2)C(C)C)cc1,0.0611 (inactive),0.489,-1.87,-4.87 (inactive)
COC(=O)CC=C[C@@H](C)[C@@H](C=NOC[C@@H](O)[C@H]1O[C@@H]2OC(C)(C)O[C@@H]2[C@H]1O)NS(=O)(=O)c1ccc(C)cc1,0.0133 (inactive),-0.0003,1.4,0.413 (inactive)
CO[C@H]1COC(=O)[C@@H](C)COC(=O)[C@@H](OCc2ccccc2)C=C[C@@H]1C,0.224 (inactive),0.204,-0.66,-0.618 (inactive)
CCCNC(=O)OC[C@H]1O[C@H](CCON=Cc2ccc(C(=O)N3[C@H](c4ccc(C)cc4)[C@@H](C)CC[C@H]3C(=O)OC)cc2)C=C[C@@H]1Oc1ccc(OC)cc1,0.236 (inactive),0.257,-2.3,-2.32 (inactive)
O=C1C2=CC[C@H]3C(=O)N(c4cccc(Oc5ccccc5)c4)C(=O)[C@H]3[C@H]2[C@H](O)[C@@H]2O[C@H]12,-0.0743 (inactive),0.182,0.86,-2.99 (inactive)
